# APP transl inh = APP translation inhibition. SH-SY5Y APP 5'UTR-luciferase reporter, luminescence. inhibition, % at 2 µM. actives 0.82% (n = 190,000). AID 1285;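 active = inhibition above a set limit, derived from the sample mean plus 3 SD, cut at about 45% in these data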
# BaF3 tox = reduces parental Ba/F3 cell viability, JAK2V617F counter-screen | CellTiter-Glo ATP luminescence | inhibition, % at 5.6 µM | actives 1.1% (n = 220,000);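 active = inhibition above a per-campaign cutoff, the mean inhibition of all tested compounds plus 3 SD, cut at about 27% in these data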;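 note: 0% = DMSO wells and 100% = JAK Inhibitor I control wells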
# IEC-6 tox = counter-screen for KLF5 inhibitors: cytotoxicity in IEC-6 cells | actives 0.78% (n = 290,000) | inhibition, % at 5 µM | IEC-6 cytotoxicity, luminescence viability | AID 1825;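 note: 0% = plate median of test compound wells and 100% = cytotoxic reference compound wells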
# KLF5 inhibitor = suppresses KLF5 promoter-driven expression; AID 1700; inhibition, % at 5 µM; actives 0.23% (n = 290,000); DLD-1 KLF5 promoter-luciferase reporter, luminescence;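 active = inhibition above a per-plate limit of that plate's mean compound inhibition plus 3 SD, cut at about 60% in these data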;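 note: 0% = DMSO wells and 100% = LY294002 at 200 µM; higher means less KLF5 promoter-driven luciferase light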
# Ba/F3 V617F tox = lowers viability of Ba/F3 cells expressing EpoR and JAK2V617F | inhibition, % at 5.6 µM | AID 1446 | ATP luminescence | actives 1.1% (n = 220,000);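 active = inhibition above the campaign mean plus 3 SD over all tested compounds, cut at about 24% in these data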;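 note: cytokine-independent growth of Ba/F3 cells driven by EpoR plus mutant JAK2; 0% = DMSO-treated cells and 100% = JAK inhibitor I control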
# IEC-6 tox confirm = confirmation of cytotoxic compounds in rat IEC-6 intestinal epithelial cells. shares compounds with IEC-6 tox. IEC-6 rat intestinal epithelial viability, luminescence. inhibition, % at 5 µM. actives 63% (n = 1,900);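 note: 0% = vehicle and 100% = reference cytotoxic drug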
# Numbers without * were called inactive; · = not tested or not shown. In the library only some 1.9% were active in any assay of this set; here they are far more common. Cut-off read from the data, not from the text of the source, unless noted: active = inhibition above about 22%; inactive = the rest.
SMILES,APP transl inh,BaF3 tox,IEC-6 tox,KLF5 inhibitor,Ba/F3 V617F tox,IEC-6 tox confirm
CCCC(=O)NC(c1ccc(N(C)C)cc1)c1c(O)ccc2ccccc12 (stereo unspecified),3,2,-8,2,-2,·
CCOC(=O)Nc1ccc2c(c1)N(C(=O)CCN(CC)CC)c1ccccc1CC2,·,·,5,-21,·,·
Cc1cccc(NC(=O)CSc2nc3ccccc3nc2N2CCCCC2)c1,·,·,43*,36,·,29*
O=[N+]([O-])c1ccc(/C=C/c2ccc3cccc(O)c3n2)cc1,·,·,42*,-132,·,17
CCC(=O)OCCNc1cc(Sc2nc3ccccc3[nH]2)c2nonc2c1[N+](=O)[O-],70*,1,54*,24,9,5
CCN(CC)S(=O)(=O)c1cccc(NC(=O)COC(=O)CCC(=O)c2ccc(F)cc2)c1,-6,3,-4,2,-1,·
C=CCOc1ccc(Br)cc1CNC(C)(C)C,19,7,-8,-26,0,·
CC1(C)Cc2c(sc(NC(=O)C(=O)NCC3CCCO3)c2C(N)=O)CO1 (stereo unspecified),·,·,4,2,·,·
CCCCc1ccc(NC(=O)Nc2cnccn2)cc1,·,·,45*,-24,·,23*
COc1ccc(C(=O)C[n+]2cccc(C)c2C)cc1[N+](=O)[O-],-8,0,-3,-37,-4,·
COc1ccc(NC(=O)C2(S(=O)(=O)c3ccc(C)cc3)CC2)cc1,·,·,-9,-13,·,·
Cc1cc2cc3c(cc2nc1SCC(=O)N1CCCC1)OCCO3,·,·,30*,-4,·,38*
CCc1ccc(-c2cc(C)no2)cc1S(=O)(=O)N1CCN(c2ccccc2)CC1,·,·,18,-3,·,·
O=C(CN(Cc1ccco1)C(=O)Cn1nnc(-c2cccs2)n1)NCC1CCCO1 (stereo unspecified),-5,9,6,-9,1,·
C#CC[N+]1(CC#Cc2ccc(C#CC[N+]3(CC#C)CCOCC3)cc2)CCOCC1,-10,9,-1,-20,3,·
N/C(Cc1nc(-c2ccc(Cl)cc2)cs1)=N/O,·,0,4,-12,-4,·
CC1Cc2ccccc2N1C(=O)c1cnc2ccccn2c1=O (stereo unspecified),-3,6,2,-4,-3,·
O=c1oc2ccccc2c(Nc2cccc3cccnc23)c1[N+](=O)[O-],-16,6,61*,-7,2,-6
COc1ccc(NS(=O)(=O)c2cccc(C(=O)OCC(=O)NC3CC3)c2)cc1,·,·,-9,-23,·,·
O=C(NCC1CCCO1)C1CCN(C2CCN(C3CCCCCC3)CC2)CC1 (stereo unspecified),5,4,5,-18,-2,·
Cc1ccccc1C=Nc1ccccc1C(N)=O,-6,18,23*,23,2,8
OCC[n+]1ccc(/C=C/c2c[nH]c3ccccc23)cc1,16,84*,56*,6,90*,5
Cc1cccc(N(C(=O)c2csnn2)C(C(=O)NCc2ccccc2)c2cccs2)c1 (stereo unspecified),·,·,6,-12,·,·
COc1cc(NS(=O)(=O)c2ccc(OC)c(C)c2C)c(OC)cc1Cl,65*,51*,35*,53,57*,52*
COc1ccccc1NC(=O)c1nc(S(=O)(=O)Cc2ccccc2)ncc1Cl,·,·,100*,59,·,16
SMILES,APP transl inh,BaF3 tox,IEC-6 tox,KLF5 inhibitor,Ba/F3 V617F tox,IEC-6 tox confirm
CC(C)c1ccc(/C=C/C2=NNC(=O)CC2)cc1,-165,30*,55*,-119,38*,37*
Brc1ccccc1C1=Nn2c(nnc2-c2ccco2)SC1,·,3,2,-8,-4,·
Cc1cccc(COc2ccc(/C=C3/C(=O)N(C)C(=S)N3C)cc2)c1,·,·,-2,-30,·,·
C=CCOc1c(/C=N\NC(N)=O)cccc1OC,·,-3,-3,-6,1,·
CC(NC(=O)Cn1c(NCCO)nc2ccccc21)C1CC2CCC1C2 (stereo unspecified),-1,5,3,-10,6,·
Cc1ccccc1-c1nc(CN2CCC(C(=O)NCCCN3CC(C)CC(C)C3)CC2)c(C)o1 (stereo unspecified),-12,21,60*,1,15,53*
C/C(=N\NC(=O)c1ccc(Cl)c(Cl)c1)c1ccccn1,·,·,42*,50,·,97*
COc1cc2[nH]c(=S)nc(NCc3ccc(Cl)cc3)c2cc1OC,·,·,30*,1,·,42*
CCN(CC)CCNc1ccc(CO)c2sc3ccccc3c(=O)c12,20,47*,54*,13,66*,64*
COc1ccc(C(=O)c2ccc(Cl)c([N+](=O)[O-])c2)cc1,95*,91*,66*,-30,91*,73*
O=C(CNC(=O)C(c1ccccc1)c1ccccc1)OCC(=O)c1cccs1,·,8,0,-37,1,·
O=[N+]([O-])c1c(Nc2cccc(O)c2)cc(Cl)c2nonc12,·,·,100*,4,·,29*
C=CCOc1c(Cl)cc(CNc2ccc(C)c(Cl)c2)cc1OC,91*,77*,50*,50,77*,51*
COc1ccc(NS(=O)(=O)c2cc(-c3cnc(C4CC4)o3)ccc2C)cc1,·,·,81*,41,·,74*
CCN1/C(=C/C=C/c2oc3ccc(-c4ccccc4)cc3[n+]2CC)Oc2ccc(-c3ccccc3)cc21,74*,78*,61*,15,100*,5
Cc1cccc(N2CCN(S(=O)(=O)c3cc(-c4cc(C)no4)ccc3C)CC2C)c1 (stereo unspecified),·,·,50*,30,·,32*
CC(NC(=O)c1cc(S(=O)(=O)N2CCOCC2)cn1C)c1ccccc1 (stereo unspecified),·,·,3,-35,·,·
CSc1ccccc1NC(=O)C(=O)c1c[nH]c2ccccc12,-34,6,8,-79,5,·
FC(F)(F)c1cccc(Cn2c3[n+](c4ccc(C(F)(F)F)cc42)CCCCC3)c1,9,8,0,-5,-2,·
C/C(=N\NC(=O)c1ccc2c(c1)OCCO2)c1ccccc1,·,0,31*,-37,0,9
Cc1cc(N/N=C/c2ccc(O)cc2O)nc(-n2nc(C)cc2C)n1,53*,4,79*,36,-3,47*
CN(C)CCn1c2ccccc2c2nc3ccc([N+](=O)[O-])cc3cc21,·,71*,82*,-1,87*,51*
CCCc1nc2oc3c(NCCN(C)C)ncnc3c2c2c1CCCC2,-10,-1,4,11,-1,·
COc1cnc(-c2cccc(C(F)(F)F)c2)[nH]c1=O,-5,5,-6,-9,-2,·
CCCC(C)NC(=S)NC(=O)c1cc(S(=O)(=O)N2CCOCC2)ccc1C (stereo unspecified),-18,4,-3,14,-1,·
COc1ccc(-n2c(-c3ccc(Br)cc3)nc(=S)c3c2CCCC3)cc1,8,4,-1,-11,-3,·
N=c1c(C(=O)NCC2CCCO2)cc2c(=O)n3ccccc3nc2n1Cc1ccccc1Cl (stereo unspecified),·,·,30*,-30,·,24*
C/C(=N\NC(=O)c1ccc(C)cc1)c1c(C)[nH]n(-c2ccccc2)c1=O,·,·,44*,-28,·,25*
